From PubChem BioAssay (Tox21)
Records with an inconclusive call do not appear. The source made the active and inactive calls. Unless noted, the call rests on the fitted dose curve; in most records, active means well fitted curve in the direction sought with a large enough effect in the repeat runs; inconclusive means weak or mixed curves; inactive means no such curve, though single readings can be large; an effect the other way counts as inactive or inconclusive.

Legend:
[1] = target: Thyrotropin receptor (Homo sapiens) (UniProt P16473); assay: qHTS assay to identify small molecule antagonists of the thyroid stimulating hormone receptor (TSHR) signaling pathway (AID 1259385; calls by dose curve; further: nearly all actives have a fitted effect of over 20% in size)
Chain of Thyrotropin receptor (Homo sapiens) (P16473 whole entry, looked up): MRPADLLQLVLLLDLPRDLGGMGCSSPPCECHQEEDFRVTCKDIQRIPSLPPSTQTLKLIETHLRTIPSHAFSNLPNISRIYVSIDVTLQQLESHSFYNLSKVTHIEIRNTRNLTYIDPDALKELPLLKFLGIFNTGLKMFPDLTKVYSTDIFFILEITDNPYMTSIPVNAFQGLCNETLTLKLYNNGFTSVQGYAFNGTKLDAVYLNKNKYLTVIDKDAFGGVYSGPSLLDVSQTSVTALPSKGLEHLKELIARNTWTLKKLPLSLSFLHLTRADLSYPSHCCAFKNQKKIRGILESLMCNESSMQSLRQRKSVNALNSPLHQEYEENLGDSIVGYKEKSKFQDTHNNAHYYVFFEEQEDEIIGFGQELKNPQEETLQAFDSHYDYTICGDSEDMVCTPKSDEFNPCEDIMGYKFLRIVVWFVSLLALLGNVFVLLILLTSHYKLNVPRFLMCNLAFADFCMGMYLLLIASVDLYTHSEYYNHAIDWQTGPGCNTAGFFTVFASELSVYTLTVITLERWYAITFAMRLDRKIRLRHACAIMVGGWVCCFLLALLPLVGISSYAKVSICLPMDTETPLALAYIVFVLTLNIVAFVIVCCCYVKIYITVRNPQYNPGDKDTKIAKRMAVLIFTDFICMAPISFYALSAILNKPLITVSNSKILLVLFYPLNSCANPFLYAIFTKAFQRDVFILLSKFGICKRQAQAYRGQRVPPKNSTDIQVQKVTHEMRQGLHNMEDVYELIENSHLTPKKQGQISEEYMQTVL
How it was run: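 TSHR-HEK293 cells (800/well) plated 18 h, then compounds with Ro20-1724 and TSH at 1.5 ng/mL final, 30 min at room temperature. cAMP quantified by HTRF (cAMP-d2/anti-cAMP-cryptate, 1 h); 15 concentrations in triplicate.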

[2] = qHTS assay to identify small molecule agonists of the estrogen receptor alpha (ER-alpha) signaling pathway in the presence of an antagonist - cell viability counter screen (AID 1259386);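 further: series mostly up to about 92 µM; cells exposed to compounds for 22 h at 37 °C before the viability read; nearly all actives have a fitted effect of over 30% in size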
How it was run: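 VM7Luc4E2, stripped-serum pre-culture 5 d; 24hr plating; +ICI-182,780 10.0nM final; cpds 15 conc, 22hr, 37C/5% CO2; CellTiter-Fluor added at 21hr, fluorescence 1hr later.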

[3] = target: Progesterone receptor (Homo sapiens) (UniProt P06401); assay: qHTS assay to identify small molecule agonists of the progesterone receptor (PR) signaling pathway (AID 1346784; calls by dose curve; further: nearly all actives have a fitted effect of over 30% in size)
Chain of Progesterone receptor (Homo sapiens) (P06401 whole entry, looked up): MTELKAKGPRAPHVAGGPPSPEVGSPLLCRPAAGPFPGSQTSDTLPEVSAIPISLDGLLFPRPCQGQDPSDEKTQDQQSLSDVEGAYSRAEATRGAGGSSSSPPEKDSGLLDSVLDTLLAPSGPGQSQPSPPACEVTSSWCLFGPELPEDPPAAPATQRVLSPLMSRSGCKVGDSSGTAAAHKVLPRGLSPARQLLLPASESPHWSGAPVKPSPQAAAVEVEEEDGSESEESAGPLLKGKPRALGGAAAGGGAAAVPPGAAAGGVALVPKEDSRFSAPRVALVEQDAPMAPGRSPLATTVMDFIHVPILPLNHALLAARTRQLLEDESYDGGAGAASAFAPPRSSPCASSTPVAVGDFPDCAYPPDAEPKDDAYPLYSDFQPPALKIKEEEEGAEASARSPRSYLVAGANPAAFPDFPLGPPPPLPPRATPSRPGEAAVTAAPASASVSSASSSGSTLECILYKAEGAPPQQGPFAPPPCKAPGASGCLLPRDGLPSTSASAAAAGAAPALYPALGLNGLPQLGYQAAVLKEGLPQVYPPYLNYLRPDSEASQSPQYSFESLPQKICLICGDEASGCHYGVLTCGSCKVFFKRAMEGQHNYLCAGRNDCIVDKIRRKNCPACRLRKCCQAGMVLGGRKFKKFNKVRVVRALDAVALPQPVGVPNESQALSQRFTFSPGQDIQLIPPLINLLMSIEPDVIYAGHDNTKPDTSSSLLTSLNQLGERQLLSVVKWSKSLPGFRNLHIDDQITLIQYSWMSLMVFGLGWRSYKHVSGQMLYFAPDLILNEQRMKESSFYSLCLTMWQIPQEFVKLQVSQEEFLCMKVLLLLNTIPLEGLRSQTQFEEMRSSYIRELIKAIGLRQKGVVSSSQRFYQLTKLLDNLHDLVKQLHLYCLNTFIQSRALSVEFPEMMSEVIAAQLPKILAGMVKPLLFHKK
How it was run: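 Using charcoal-stripped serum (2%) to limit endogenous steroids, PR-UAS-bla HEK 293T cells received compounds for 16 hr at 37C after 6 hr plating; beta-lactamase FRET fluorescence was recorded following 2 hr substrate loading at room temperature.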

[4] = target: Progesterone receptor (Homo sapiens) (UniProt P06401); assay: qHTS assay to identify small molecule antagonists of the progesterone receptor (PR) signaling pathway (AID 1346795; active means well fitted inhibition curve with a large enough effect in the signal ratio in the repeat runs, not every such curve was filed as active; the % refers to the signal ratio)
How it was run: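 Inhibition of R5020-induced (1 nM final) beta-lactamase reporter signal in PR-UAS-bla HEK293T cells was scored by FRET fluorescence after overnight (16 hr) compound treatment.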

[5] = qHTS assay to identify small molecule antagonists of the progesterone receptor (PR) signaling pathway - cell viability counter screen (AID 1346798); further: nearly all actives have a fitted effect of over 50% in size; further: potency means the concentration at half of the fitted maximal effect
How it was run: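 ATP content as viability readout: CellTiter-Glo luminescence, 30 min room temperature, in PR-UAS-bla HEK293T cells after 16 hr compound/R5020 treatment at 37C and 5% CO2.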

[6] = qHTS assay to identify small molecule agonists of the progesterone receptor (PR) signaling pathway - cell viability counter screen (AID 1346799; calls by dose curve; further: nearly all actives have a fitted effect of over 45% in size)
How it was run: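 Cytotoxicity in PR-bla HEK293T cells: 16 h compound, 37C; CellTiter-Glo added post-FRET read; luminescence after 30 min RT.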

[7] = qHTS assay to identify small molecule antagonists of the TGF-beta/Smad signaling pathway - cell viability counter screen (AID 1346824); further: nearly all actives have a fitted effect of over 50% in size
How it was run: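 SBE-bla HEK 293T cells, incubated overnight, then compound plus 0.25 ng/mL TGF-beta1 (stock added) for 5 hr at 37 C. Viability was read in the same wells by CellTiter-Glo luminescence after 30 min at room temperature.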

[8] = qHTS assay to identify small molecule agonists of the TGF-beta/Smad signaling pathway - cell viability counter screen (AID 1346829); further: top concentration of the series differs between compounds; nearly all actives have a fitted effect of over 45% in size
How it was run: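 Cytotoxicity counter screen: CellTiter-Glo luminescence (30 min, room temperature) measured in the SBE-bla HEK 293T reporter wells after 5 hr compound treatment at 37 C and the 2 hr substrate step.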

[9] = qHTS assay to identify small molecule agonists of the TGF-beta/Smad signaling pathway (AID 1346859; active means well fitted activation curve with a large enough effect in the signal ratio in the repeat runs, not every such curve was filed as active; the % refers to the signal ratio; further: series mostly up to about 77 µM)
How it was run: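 Stable Smad binding element-beta-lactamase HEK 293T cells; 5 hr compound exposure at 37 C under 5% CO2; 2 hr room-temperature substrate step; fluorescence excited at 405 nm, collected at 460 nm and 530 nm.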

[10] = target: Thyrotropin-releasing hormone receptor (Homo sapiens) (UniProt P34981); assay: qHTS assay to identify small molecule antagonists of the thyrotropin-releasing hormone receptor (TRHR) signaling pathway (AID 1346877; active means well fitted inhibition curve with a large enough effect in the repeat runs, not every such curve was filed as active; further: series mostly up to about 51 µM)
Chain of Thyrotropin-releasing hormone receptor (Homo sapiens) (P34981 whole entry, looked up): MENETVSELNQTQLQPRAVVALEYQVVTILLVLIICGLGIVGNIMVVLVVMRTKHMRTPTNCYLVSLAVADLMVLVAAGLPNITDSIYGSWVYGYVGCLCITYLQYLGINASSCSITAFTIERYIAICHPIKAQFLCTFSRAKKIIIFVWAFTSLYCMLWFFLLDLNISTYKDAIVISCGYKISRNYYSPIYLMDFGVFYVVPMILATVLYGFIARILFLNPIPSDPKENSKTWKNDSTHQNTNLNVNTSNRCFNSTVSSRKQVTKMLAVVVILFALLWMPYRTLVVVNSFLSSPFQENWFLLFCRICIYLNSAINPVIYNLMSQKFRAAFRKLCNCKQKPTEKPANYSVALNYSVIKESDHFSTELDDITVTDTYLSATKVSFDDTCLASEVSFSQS
How it was run: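 Intracellular calcium fluorescence, read kinetically every second over 3 min, reports TRH-evoked signalling in HEK293 cells carrying TRHR. Test compounds were added 5 min ahead of a 1 nM TRH challenge.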

[11] = target: Thyrotropin-releasing hormone receptor (Homo sapiens) (UniProt P34981); assay: qHTS assay to identify small molecule agonists of the thyrotropin-releasing hormone receptor (TRHR) signaling pathway (AID 1346891; calls by dose curve;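 further: HEK293 cells expressing TRHR with calcium dye readout; series mostly up to about 58 µM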)
How it was run: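 In 1536-format, 1500 TRHR-Hek293 cells per well grew 18 h, took up calcium dye for 2 h at 37 °C, received compound, and were read kinetically; 15-point titrations, triplicates.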

[12] = Caspase-3/7 induction in HepG2 cells by small molecules, qHTS assay (AID 1346978); further: nearly all actives have a fitted effect of over 15% in size
How it was run: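 Wild-type HepG2 cells, 2,000/well, settled 5 hr at 37 C and 5% CO2, then compound-treated for 17 hr; caspase-3/7 activity read by luminescent Caspase-Glo 3/7 after 30 min at room temperature.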

[13] = Caspase-3/7 induction in CHO-K1 cells by small molecules, qHTS cell viability counter screen (AID 1346979); further: nearly all actives have a fitted effect of over 35% in size
How it was run: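 To flag cytotoxic compounds, treated CHO-K1 wild-type cells were given CellTiter-Fluor at 16hr and read fluorescently after 1hr at 37C; the caspase-3/7 luminescence was measured in these same wells.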

[14] = Caspase-3/7 induction in CHO-K1 cells by small molecules, qHTS assay (AID 1346980); further: nearly all actives have a fitted effect of over 15% in size
How it was run: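 Wild-type CHO-K1 cells exposed to compounds for 17hr at 37 C, 5% CO2. Caspase-3/7 activity then measured by Caspase-Glo 3/7 luminescence after 30min at room temperature.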

[15] = Caspase-3/7 induction in HepG2 cells by small molecules, qHTS cell viability counter screen (AID 1346981); further: series mostly up to about 92 µM; nearly all actives have a fitted effect of over 30% in size
How it was run: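 HepG2, WT, 2,000 cells/well; 5 hr pre-incubation 37 C/5% CO2; compound pin-transferred from DMSO; 16 hr exposure; CellTiter-Fluor, 1 hr; fluorescence read.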

[16] = target: Nuclear receptor subfamily 1 group I member 2 (Homo sapiens) (UniProt O75469); assay: Human pregnane X receptor (PXR) small molecule agonists, qHTS assay (AID 1346982); further: nearly all actives have a fitted effect of over 35% in size
Chain of Nuclear receptor subfamily 1 group I member 2 (Homo sapiens) (O75469 whole entry, looked up): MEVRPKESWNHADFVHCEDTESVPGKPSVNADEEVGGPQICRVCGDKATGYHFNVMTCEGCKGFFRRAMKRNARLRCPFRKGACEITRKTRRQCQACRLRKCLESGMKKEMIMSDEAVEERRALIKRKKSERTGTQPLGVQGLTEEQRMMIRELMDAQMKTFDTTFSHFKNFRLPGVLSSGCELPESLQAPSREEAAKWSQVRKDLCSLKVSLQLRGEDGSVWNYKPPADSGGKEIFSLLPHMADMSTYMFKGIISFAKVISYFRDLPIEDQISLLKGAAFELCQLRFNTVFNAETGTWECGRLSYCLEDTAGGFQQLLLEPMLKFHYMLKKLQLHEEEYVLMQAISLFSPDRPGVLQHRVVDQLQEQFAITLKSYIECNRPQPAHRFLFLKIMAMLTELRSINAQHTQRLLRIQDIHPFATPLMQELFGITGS
How it was run: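 Luciferase signal from ONE-Glo (30 min, room temperature) measured activation of hPXR-driven CYP3A4 reporter expression in PXR-Luc HepG2 cells treated with compounds for 24 hr at 37 C.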

[17] = Human pregnane X receptor (PXR) small molecule agonists, qHTS cell viability counter screen (AID 1346977); further: nearly all actives have a fitted effect of over 50% in size
How it was run: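 Readout is CellTiter-Fluor fluorescence from PXR-Luc HepG2 cells. Plated cells rested 5hr, then were treated with compounds for 24hr at 37C and 5% CO2, with reagent present during the last hour.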

Measured: Potency

CC1N=C(N)OC1c1ccccc1 (stereo not drawn)
active: [5] 37.7 µM
not listed: [17]
inactive: all other assays above

NNC(N)=O
not listed: [13] | [14] | [16]
inactive: all other assays above

BrCCc1ccccc1
not listed: [8]
inactive: all other assays above

CCOC(=O)c1ncn2c1CN(C)C(=O)c1c(I)cccc1-2
not listed: [6]
inactive: all other assays above

CC(C)c1ccc(O)cc1
not listed: [8] | [16]
inactive: all other assays above

CS(=O)(=O)Cl
not listed: [8]
inactive: all other assays above

CNC(=O)Oc1ccccc1C(C)C
not listed: [10] | [11]
inactive: all other assays above

O=CCCl
not listed: [7] | [8]
inactive: all other assays above

[O-][Br+2]([O-])O
not listed: [8] | [13]
inactive: all other assays above
